Experimental data taken from PubChem BioAssay (NCATS).
Where “and” joins values, the source holds several entries; their conditions need not be identical. Identical values can stand only once. Records with an inconclusive call do not appear. Calls of active or inactive are those of the source. Unless noted, the call rests on the fitted dose curve; in most records, active means well fitted curve in the direction sought with a large enough effect; inconclusive means small, poorly fitted or top-dose-only effect, or another doubt; inactive means no such curve, though single readings can be large; an effect the other way counts as inactive or inconclusive.

How the values were obtained:
[1] = Cellular Toxicity (caspase-3) HepG2 (AID 654);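 further: cells exposed to compound for 16 hours before reading; 0% = DMSO alone and 100% = caspase signal from 100 µM tamoxifen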
Outline: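 Luminescent Caspase-Glo 3/7 readout after 16 hr compound exposure of human hepatocellular carcinoma HepG2 cells at 37 °C; qHTS concentration-response, normalized DMSO = 0%, 100 uM tamoxifen = 100%; AC50 by standard Hill equation.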

[2] = Cellular Toxicity (caspase-3) HUV-EC-C (AID 656);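 further: 0% = DMSO basal and 100% = 100 µM tamoxifen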
Outline: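 qHTS; HUV-EC-C, 1000 cells/well; 5 hr settle, 16 hr cmpd, 37°C; Caspase-Glo 3/7, 20 min RT; luminescence. Norm: DMSO = 0%, tamoxifen 100 uM = 100%. Hill-fit AC50.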

[3] = Cellular Toxicity (caspase-3) SHSY5Y (AID 657)
Outline: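 qHTS, SH-SY5Y, 1500 cells/well, 5 h pre-incubation 37 °C; compound 16 h 37 °C; Caspase-Glo 3/7 1 h RT; luminescence. Norm.: DMSO = 0, 10 uM staurosporine = 100%. Hill fit → AC50.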

[4] = Cellular Toxicity (caspase-3) BJ (AID 658);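 further: 0% = DMSO basal and 100% = 10 µM staurosporine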
Outline: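 qHTS, BJ fibroblasts, 1000 cells/well; 5 hr preincubation, 16 hr compound, 37 °C; Caspase-Glo 3/7 reagent, 1 hr RT; luminescence. DMSO = 0%, 10 uM staurosporine = 100%. Hill-equation AC50.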

[5] = Cellular Toxicity (caspase-3) Mesangial (AID 660);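 further: combined caspase 3 and 7 activity read by Caspase-Glo luminescence; cells exposed to compound for 16 h before the caspase read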
Outline: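 Luminescent Caspase-Glo 3/7 readout (aminoluciferin substrate cleavage, 20 min RT) after 16 h compound exposure at 37 °C of normal human mesangial cells. Signal increase normalized between DMSO basal and 100 uM tamoxifen; Hill-equation AC50.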

[6] = Cellular Toxicity (caspase-3) SK-N-SH (AID 661);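 further: 0% = DMSO basal and 100% = 10 µM staurosporine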
Outline: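 Luminescent Caspase-Glo 3/7 read-out after 16 hr compound exposure of SK-N-SH neuroblastoma cells at 37 °C. Signal increase normalized to DMSO (basal) and 10 uM staurosporine (100%); AC50 from Hill equation fits of qHTS concentration-response data.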

[7] = Cellular Toxicity (caspase-3) H-4-II-E (AID 663); details: Potency: caspase-3 activation;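 further: cells exposed to compound for 16 hr before readout; 0% = DMSO basal and 100% = 100 µM tamoxifen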
Outline: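 H-4-II-E rat hepatoma, 1500 cells/well, 5 hr settle at 37 °C; compound 16 hr, 37 °C, complete medium; Caspase-Glo 3/7, 20 min RT; luminescence. DMSO = 0%, 100 uM tamoxifen = 100%; Hill-equation AC50.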

[8] = Cellular Toxicity (caspase-3) N2a (AID 665);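 further: compound exposure lasted 16 h at 37 °C before readout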
Outline: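 Luminescent Caspase-Glo 3/7 readout in N2a mouse neuroblastoma cells after 16 h compound exposure at 37 °C. Signal scaled to DMSO (basal) and 10 uM staurosporine (100%). Concentration-response fitted with Hill equation for AC50.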

[9] = Cell Viability - LYMP2-001 (AID 921);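 further: series mostly up to about 92 µM; 0% = DMSO only and full inhibition = tetraoctylammonium bromide control wells; nearly all actives have a fitted effect of over 70% in size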
Outline: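 Steps: seed 2500 lymphoblastoid cells/well; 5 hr, 37 C; add compound; 24 hr, 37 C; CellTiter-Glo reagent, 30 min room temperature; read luminescence. Concentration-response modeled by Hill equation for AC50.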

[10] = Cell Viability - LYMP1-002 - Assay at 16 hr (AID 948);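 further: 0% = DMSO alone and full effect = 92 µM tetraoctylammonium bromide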
Outline: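 Seed 2500 LYMP1-002 cells per well in complete medium and hold 5 hr at 37 C. Add compound across a concentration series and incubate 16 hr at 37 C. Add CellTiter-Glo, wait 30 min at room temperature, read luminescence.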

[11] = MultiTox-Fluor Cytotoxicity Assay - LYMP1-003 - Dead Cells (AID 961);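 further: 0% = DMSO and 100% = tetraoctylammonium bromide; nearly all actives have a fitted effect of over 70% in size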
Outline: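 LYMP1-003 human lymphoblastoid cells (2500/well) exposed to compound 16 h at 37 C in complete medium; dead-cell protease read with bis-AAF-R110 fluorescence (Ex/Em 485/520) after 60 min at room temperature. Normalized to DMSO and 15 uM tetraoctylammonium bromide; AC50 from Hill fit.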

[12] = MultiTox-Fluor Cytotoxicity Assay - LYMP1-003 - Live Cells (AID 962);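 further: 0% = DMSO only and full loss = 92 µM tetraoctylammonium bromide; cytotoxic hits lower the live-cell protease signal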
Outline: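 Readout: live-cell fluorescence (Ex/Em=405/510) from GF-AFC cleavage after 60 min MultiTox-Fluor reagent at room temperature. Lymphoblastoid LYMP1-003 cells, 16 hr compound treatment, 37 C. Concentration-response fitted to standard Hill equation for AC50.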

[13] = Cell Viability - LYMP2-013 (AID 970);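 further: series mostly up to about 92 µM; 0% = DMSO only and full inhibition = tetraoctylammonium bromide control; nearly all actives have a fitted effect of over 55% in size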
Outline: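 CellTiter-Glo luminescence (cellular ATP) read after 30 min at RT. Cells: human lymphoblastoid line, 2500/well, 24 hr compound exposure at 37 C. Tetraoctylammonium bromide positive control; AC50 via standard Hill fit of qHTS titrations.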

[14] = Cell Viability - LYMP2-023 (AID 975);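 further: cellular ATP measured by luciferase luminescence as viability proxy; series mostly up to about 92 µM; cells exposed to compound for 24 hours at 37 °C; plate controls were DMSO only for no effect and 92 µM tetraoctylammonium bromide control for full effect; nearly all actives have a fitted effect of over 55% in size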
Outline: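 CellTiter-Glo luminescence after 30 min at room temperature; decrease in intracellular ATP reflects toxicity. Cells: human lymphoblastoid line, 2500/well, 24 hr compound exposure at 37 C. AC50 fitted to standard Hill equation from concentration-response.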

[15] = Cell Viability - LYMP2-025 (AID 976);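 further: series mostly up to about 92 µM; plate controls were DMSO only for no effect and tetraoctylammonium bromide control for full effect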
Outline: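 CellTiter-Glo luminescence (cellular ATP) after 24 h compound exposure at 37 C; LYMP2-025 human lymphoblastoid cells, 2500/well, complete medium. Tetraoctylammonium bromide positive control. AC50 by Hill equation fit of qHTS concentration-response.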

[16] = Cell Viability - LYMP2-007 (AID 979);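 further: cells exposed to compound for 24 h before reading; 0% = DMSO only and the negative end = 92 µM tetraoctylammonium bromide; nearly all actives have a fitted effect of over 60% in size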
Outline: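 qHTS cytotoxicity: 2500 cells/well, 5 hr 37 C settle, compound 24 hr 37 C, CellTiter-Glo 30 min RT, luminescence. Decrease in ATP = toxicity. AC50 by standard Hill equation; tetraoctylammonium bromide positive control.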

[17] = Cell Viability - LYMP2-008 (AID 980); further: on the % scale 0 is the no-effect control and ±100 the full control effect; nearly all actives have a fitted effect of over 60% in size
Outline: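 Luminescent ATP read-out (CellTiter-Glo, 30 min RT) after 24 hr compound exposure at 37 C of human lymphoblastoid cells in complete medium. Decrease in ATP taken as cytotoxicity; AC50 derived by standard Hill fit of qHTS concentration-response data.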

[18] = Cell Viability - LYMP2-026 (AID 989); further: on the % scale 0 is the no-effect control and ±100 the full control effect; nearly all actives have a fitted effect of over 50% in size
Outline: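 qHTS cytotoxicity: 2500 cells/well, 5 hr 37 C, compound 24 hr 37 C, CellTiter-Glo 30 min RT, luminescence. Tetraoctylammonium bromide positive control. AC50 via standard Hill fit.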

[19] = qHTS Assay for Identification of Small Molecule Inducers of Hypoxia Response (AID 2120; active means well fitted curve in the direction sought with a large enough effect in the signal ratio, with a control signal flat, not every such curve was filed as active; the % refers to the signal ratio; further: 0% is about no effect)
Outline: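 Read-out: CCF4 FRET emission ratio 460nm/530nm (excitation 405nm), converted to %Activity, with AC50 fitted across a compound titration. ME-180 cells carried an HRE-driven beta-lactamase reporter; compound exposure 17 h, 37 degrees C.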

[20] = qHTS assay for cell viability of HEK293 cells (AID 743288); details: ATP luminescence (CellTiter-Glo), 18 h, stronger effect = lower value; further: on the % scale 0 is the no-effect control and ±100 the full control effect; nearly all actives have a fitted effect of over 50% in size
Outline: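 Viable-cell counts were inferred from luciferase-based ATP content in HEK293 cells seeded at 2,000/well, pre-incubated ≥5 h, then dosed with DMSO-solubilised compounds for 18 h at 37 C.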

Cc1cnc[nH]1
inactive: outcome [1] | outcome [2] | outcome [3] | outcome [4] | outcome [5] | Potency [6] | Potency [7] | outcome [8] | Potency [9] | outcome [10] | Potency [11] | outcome [12] | Potency [13] | Potency [14] | Potency [15] | Potency [16] | Potency [17] | Potency [18] | Potency [19] | max response [20] -9.96%

Nc1cccc(Cl)c1
inactive: outcome [1] | outcome [2] | outcome [3] | outcome [4] | outcome [5] | Potency [6] | Potency [7] | outcome [8] | Potency [9] | outcome [10] | Potency [11] | outcome [12] | Potency [13] | Potency [14] | Potency [15] | Potency [16] | Potency [17] | Potency [18] | Potency [19] | max response [20] -8.5%

O=C(O)C(Cl)Br (centres undefined)
inactive: outcome [1] | outcome [2] | outcome [3] | outcome [4] | outcome [5] | Potency [6] | Potency [7] | outcome [8] | Potency [9] | outcome [10] | Potency [11] | outcome [12] | Potency [13] | Potency [14] | Potency [15] | Potency [16] | Potency [17] | Potency [18] | Potency [19] | max response [20] 6.83%

CC(=O)[O-].CC(=O)[O-].CC(=O)[O-].[Cr+3]
inactive: outcome [1] | outcome [2] | outcome [3] | outcome [4] | outcome [5] | Potency [6] | Potency [7] | outcome [8] | Potency [9] | outcome [10] | Potency [11] | outcome [12] | Potency [13] | Potency [14] | Potency [15] | Potency [16] | Potency [17] | Potency [18] | Potency [19] | max response [20] -3.81%

C[N+](=O)[O-]
inactive: outcome [1] | outcome [2] | outcome [3] | outcome [4] | outcome [5] | Potency [6] | Potency [7] | outcome [8] | Potency [9] | outcome [10] | Potency [11] | outcome [12] | Potency [13] | Potency [14] | Potency [15] | Potency [16] | Potency [17] | Potency [18] | Potency [19] | max response [20] 4.12%

c1ccoc1
inactive: outcome [1] | outcome [2] | outcome [3] | outcome [4] | outcome [5] | Potency [6] | Potency [7] | outcome [8] | Potency [9] | outcome [10] | Potency [11] | outcome [12] | Potency [13] | Potency [14] | Potency [15] | Potency [16] | Potency [17] | Potency [18] | Potency [19] | max response [20] 0.0286%

Nc1ccccc1-c1ccccc1
inactive: outcome [1] | outcome [2] | outcome [3] | outcome [4] | outcome [5] | Potency [6] | Potency [7] | outcome [8] | Potency [9] | outcome [10] | Potency [11] | outcome [12] | Potency [13] | Potency [14] | Potency [15] | Potency [16] | Potency [17] | Potency [18] | Potency [19] | max response [20] 3.8%

N#CCBr
inactive: outcome [1] | outcome [2] | outcome [3] | outcome [4] | outcome [5] | Potency [6] | Potency [7] | outcome [8] | Potency [9] | outcome [10] | Potency [11] | outcome [12] | Potency [13] | Potency [14] | Potency [15] | Potency [16] | Potency [17] | Potency [18] | Potency [19] | max response [20] -4.55%

CC[N+](=O)[O-]
inactive: outcome [1] | outcome [2] | outcome [3] | outcome [4] | outcome [5] | Potency [6] | Potency [7] | outcome [8] | Potency [9] | outcome [10] | Potency [11] | outcome [12] | Potency [13] | Potency [14] | Potency [15] | Potency [16] | Potency [17] | Potency [18] | Potency [19] | max response [20] 0.073%

CCBr
inactive: outcome [1] | outcome [2] | outcome [3] | outcome [4] | outcome [5] | Potency [6] | Potency [7] | outcome [8] | Potency [9] | outcome [10] | Potency [11] | outcome [12] | Potency [13] | Potency [14] | Potency [15] | Potency [16] | Potency [17] | Potency [18] | Potency [19] | max response [20] -3.34%

Oc1cc(Cl)c(Cl)c(Cl)c1Cl
inactive: outcome [1] | outcome [2] | outcome [3] | outcome [4] | outcome [5] | Potency [6] | Potency [7] | outcome [8] | Potency [9] | outcome [10] | Potency [11] | outcome [12] | Potency [14] | Potency [15] | Potency [16] | Potency [17] | Potency [18] | Potency [19] | max response [20] -11.3%

CCOC(=O)CC(SP(=O)(OC)OC)C(=O)OCC (centres undefined)
inactive: outcome [1] | outcome [2] | outcome [3] | outcome [4] | outcome [5] | Potency [6] | Potency [7] | outcome [8] | Potency [9] | outcome [10] | Potency [11] | outcome [12] | Potency [13] | Potency [14] | Potency [15] | Potency [16] | Potency [17] | Potency [18] | Potency [19] | max response [20] -12.5% and -3.42%

ClCCOCOCCCl
inactive: outcome [1] | outcome [2] | outcome [3] | outcome [4] | outcome [5] | Potency [6] | Potency [7] | outcome [8] | Potency [9] | outcome [10] | Potency [11] | outcome [12] | Potency [13] | Potency [14] | Potency [15] | Potency [16] | Potency [17] | Potency [18] | Potency [19] | max response [20] -1.26%

OCCOCCO
inactive: outcome [1] | outcome [2] | outcome [3] | outcome [4] | outcome [5] | Potency [6] | Potency [7] | outcome [8] | Potency [9] | outcome [10] | Potency [11] | outcome [12] | Potency [13] | Potency [14] | Potency [15] | Potency [16] | Potency [17] | Potency [18] | Potency [19] | max response [20] 1.68%
